35 compounds from PubChem BioAssay (NCATS) can be followed below.

Records with an inconclusive call do not appear. Calls of active or inactive are those of the source. Calls follow the shape of the dose curve; as a rule, active = well fitted curve in the direction sought with a large enough effect; inconclusive = small, poorly fitted or top-dose-only effect, or another doubt; inactive = no such curve, though single readings can be large; an effect the other way counts as inactive or inconclusive.

Lysine-specific demethylase 5B (Homo sapiens), sequence (Q9UGL1 whole entry, looked up): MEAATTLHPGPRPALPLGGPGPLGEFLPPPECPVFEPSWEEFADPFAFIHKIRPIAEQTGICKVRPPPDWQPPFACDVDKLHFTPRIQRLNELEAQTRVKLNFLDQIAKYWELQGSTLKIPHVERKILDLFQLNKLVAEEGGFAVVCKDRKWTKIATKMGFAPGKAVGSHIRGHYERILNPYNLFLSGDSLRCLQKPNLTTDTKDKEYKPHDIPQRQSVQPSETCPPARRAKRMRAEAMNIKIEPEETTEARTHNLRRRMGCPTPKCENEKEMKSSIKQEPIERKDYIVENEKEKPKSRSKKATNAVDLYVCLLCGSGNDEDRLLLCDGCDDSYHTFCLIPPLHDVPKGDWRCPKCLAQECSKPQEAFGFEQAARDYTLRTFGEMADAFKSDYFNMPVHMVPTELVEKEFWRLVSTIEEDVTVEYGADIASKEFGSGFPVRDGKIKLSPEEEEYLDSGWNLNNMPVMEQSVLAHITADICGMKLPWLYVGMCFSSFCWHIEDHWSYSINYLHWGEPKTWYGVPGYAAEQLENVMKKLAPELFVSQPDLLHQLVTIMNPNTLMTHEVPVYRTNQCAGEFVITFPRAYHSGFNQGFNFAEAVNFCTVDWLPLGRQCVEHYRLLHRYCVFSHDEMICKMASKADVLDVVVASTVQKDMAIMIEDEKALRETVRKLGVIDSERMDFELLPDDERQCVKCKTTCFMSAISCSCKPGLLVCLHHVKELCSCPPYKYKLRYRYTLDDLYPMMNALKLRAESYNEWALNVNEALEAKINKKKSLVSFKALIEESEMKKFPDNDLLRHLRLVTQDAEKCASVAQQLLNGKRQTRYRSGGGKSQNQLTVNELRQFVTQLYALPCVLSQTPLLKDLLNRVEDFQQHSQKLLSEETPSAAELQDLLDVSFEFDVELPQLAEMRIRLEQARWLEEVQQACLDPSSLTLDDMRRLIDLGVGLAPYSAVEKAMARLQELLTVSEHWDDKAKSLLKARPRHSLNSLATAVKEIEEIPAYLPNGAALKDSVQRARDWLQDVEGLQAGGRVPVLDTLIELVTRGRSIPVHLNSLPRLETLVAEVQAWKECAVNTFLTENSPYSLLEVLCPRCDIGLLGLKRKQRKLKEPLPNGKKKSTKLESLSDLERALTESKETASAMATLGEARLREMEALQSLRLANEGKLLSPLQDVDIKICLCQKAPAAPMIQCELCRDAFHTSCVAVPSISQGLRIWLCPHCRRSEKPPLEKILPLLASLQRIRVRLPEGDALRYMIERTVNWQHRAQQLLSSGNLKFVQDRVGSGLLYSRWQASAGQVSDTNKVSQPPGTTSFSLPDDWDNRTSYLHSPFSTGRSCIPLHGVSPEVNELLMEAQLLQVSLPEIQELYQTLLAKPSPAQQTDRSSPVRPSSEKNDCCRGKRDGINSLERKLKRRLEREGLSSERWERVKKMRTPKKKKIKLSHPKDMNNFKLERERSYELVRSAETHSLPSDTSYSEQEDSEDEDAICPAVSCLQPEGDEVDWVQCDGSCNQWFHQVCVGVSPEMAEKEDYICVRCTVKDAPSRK

The target in one test is Lysine-specific demethylase 5B (Homo sapiens) (UniProt Q9UGL1). Nature of the test: Optimization screen for KDM5B Histone Demethylases FDH coupled qHTS against the LOPAC library (AID 1347166). Also: 0% is about no effect. The conditions noted are these: KDM5B demethylation, FDH-coupled NADH fluorescence (FDH is formaldehyde dehydrogenase); series mostly up to 57.5 µM; activity, negative = inhibition: at the top concentration. Summed up:
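KDM5BDeltaAP (200nM final) in 50mM HEPES pH 7.5, 0.01% Tween-20 was preincubated with compound for 10 min at room temperature. A substrate mix of 12.5uM H3K4Me3, 25uM a-ketoglutarate, ascorbate, Fe2+, NAD+ and formaldehyde dehydrogenase was then added. NADH fluorescence (340/450 nm) was read initially and after 30 min.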
(In general: Quantitative high-throughput screening tests each substance at several concentrations.)
For `O=C1CCc2cc(OCCCCc3nnnn3C3CCCCC3)ccc2N1`, the “activity, negative = inhibition” value is -3.85% (inactive).
The same measure, in the same setting: in the case of `Nc1ccc(S(=O)(=O)Nc2ccnn2-c2ccccc2)cc1` it was -7.84% (inactive); in that of `OC(CCN1CCCCC1)(c1ccccc1)C1CC2C=CC1C2` (stereo not drawn), -1.08% (inactive).
`Cc1[nH]c(=O)c(C#N)cc1-c1ccc2nccn2c1`: the “activity, negative = inhibition” value is -29.6% (inactive).
On to `Nc1nc2c(ncn2COCCO)c(=O)[nH]1`, for which the “activity, negative = inhibition” value is -3.95% (inactive).
Consider `C1COC(NC(C2CC2)C2CC2)=N1`, for which the “activity, negative = inhibition” value was -5.64% (inactive).
In the case of `Cn1cnc([N+](=O)[O-])c1Sc1ncnc2nc[nH]c12`, the “activity, negative = inhibition” value was -6.58% (inactive).
Consider `CCOC(=O)N1CCC(=C2c3ccc(Cl)cc3CCc3cccnc32)CC1`, for which the “activity, negative = inhibition” value was 2.02% (inactive).
Consider `CC(C[N+](C)(C)C)OC(N)=O` (stereo not drawn), for which the “activity, negative = inhibition” value is -6.33% (inactive).
As for `O=C(O)COCCN1CCN(C(c2ccccc2)c2ccc(Cl)cc2)CC1` (stereo not drawn), the “activity, negative = inhibition” value was -13.2% (inactive).
`O=NN(CCCl)C(=O)NCCCl`: the “activity, negative = inhibition” value is 1.97% (inactive).
As to `O=C(Nc1nc2ccccc2n1CCN1CCOCC1)c1cccc([N+](=O)[O-])c1`, the “activity, negative = inhibition” value is -3.17% (inactive).
`CN1CCN(CCCN2c3ccccc3Sc3ccc(C(F)(F)F)cc32)CC1`: the “activity, negative = inhibition” value is -22.4% (inactive).
Regarding `c1ccc([C@H]2CN3CCSC3=N2)cc1`, the “activity, negative = inhibition” value was -0.986% (inactive).
On to `Cc1cccc(-c2[nH]c(C(C)(C)C)nc2-c2ccc3nccnc3c2)n1`, for which the “activity, negative = inhibition” value was -8.9% (inactive).
Consider `OC(CN1CCC(Cc2ccc(F)cc2)CC1)c1ccc(Cl)cc1` (stereo not drawn), for which the “activity, negative = inhibition” value is -6.26% (inactive).
Take `CC(C)(C)NCC(O)c1ccc(O)c(CO)c1` (stereo not drawn): the compound was classed as inactive.
As to `CNC[C@H](O)c1cccc(O)c1`, the “activity, negative = inhibition” value is 1.23% (inactive).
In the case of `N[C@@H]1CONC1=O`, the “activity, negative = inhibition” value is -8.4% (inactive).
On to `CCC(C)N(C)C(=O)c1cc2ccccc2c(-c2ccccc2Cl)n1` (stereo not drawn), for which the “activity, negative = inhibition” value is -7.35% (inactive).
On to `Cc1oncc1C(=O)Nc1ccc(C(F)(F)F)cc1`, for which the “activity, negative = inhibition” value was 1.69% (inactive).
Still for that read-out and setting: under `CCCC(CCC)C(=O)O` stands 5.61% (inactive); under `CC(C)C[C@H](NC(=O)[C@@H](O)[C@H](N)Cc1ccccc1)C(=O)O`, -7.38% (inactive); under `CC(C)NCC(O)COc1ccc(COCCOC(C)C)cc1` (stereo not drawn), -4.78% (inactive).
For `CCOC(=O)C1=C[C@]2(CC)CCCN3CCc4c(n1c1ccccc41)[C@@H]32`, the “activity, negative = inhibition” value was -7.68% (inactive).
As to `N=c1nc(N2CCCCC2)cc(N)n1O`, the “activity, negative = inhibition” value is -9.13% (inactive).
On the same count and under the same terms, in the case of `NC(=O)c1cnccn1` it was -5.05% (inactive).

Test system in a further test: not listed separately
As to the kind of experiment: Vero cells viability qHTS for Zika virus inhibitors (AID 1347167). Also: % is scaled to controls: 0 for no effect and ±100 for the full control effect. The conditions noted are these: cytotoxicity counter-screen (Zika); series mostly up to 45.9 µM; activity change, negative = cytotoxicity: at the top concentration. Summed up: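 qHTS titration; 24-48 h compound exposure, 37 degrees C/5% CO2; DMEM, 4% FBS; CellTiter Glo ATP luminescence.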
As to `CCn1cc(C(=O)O)c(=O)c2cc(F)c(N3CCNC(C)C3)c(F)c21` (stereo not drawn), the compound was called inactive.
For `Cc1[nH]c(=O)c(C#N)cc1-c1ccc2nccn2c1`, the “activity change, negative = cytotoxicity” value was -2.53% (inactive).
For `Cc1[nH]c(=O)c(C#N)cc1-c1ccncc1`, the “activity change, negative = cytotoxicity” value was -1.22% (inactive).
For `O=C(C1CC1)N1CC[C@@H](Cn2c(-c3ccc(-c4ccc5occc5c4)cc3)nc3cnccc32)C1`, the “activity change, negative = cytotoxicity” value was -9.13% (inactive).
`O=c1n(CCCN2CCN(c3cccc(Cl)c3)CC2)nc2ccccn12`: the “activity change, negative = cytotoxicity” value was -1.48% (inactive).
On to `CCCc1nc2c(C)cc(-c3nc4ccccc4n3C)cc2n1Cc1ccc(-c2ccccc2C(=O)O)cc1`, for which the “activity change, negative = cytotoxicity” value was -5.33% (inactive).
Regarding `Cn1cnc([N+](=O)[O-])c1Sc1ncnc2nc[nH]c12`, the outcome was inactive.
`COCC(=O)NCC=Cc1ccc2ncnc(Nc3ccc(Oc4ccc(C)nc4)c(C)c3)c2c1`: the “activity change, negative = cytotoxicity” value is -3.74% (inactive).
On to `CCCCNc1cc(C(=O)O)cc(S(N)(=O)=O)c1Oc1ccccc1`, for which the “activity change, negative = cytotoxicity” value was -0.938% (inactive).
`COc1ccc(-c2ccc3c(N4CCOCC4)nc(N4C[C@@H](C)O[C@@H](C)C4)nc3n2)cc1CO`: the “activity change, negative = cytotoxicity” value was -3.5% (inactive).
Regarding `CN1CCN(CCCN2c3ccccc3Sc3ccc(C(F)(F)F)cc32)CC1`, the “activity change, negative = cytotoxicity” value was -6.36% (inactive).
